Data on 8 molecules can be found in PubChem BioAssay (NCI).

Structures are written as SMILES. About 83,000 compounds went through this panel and 20% of them were active in at least one assay; those are over-represented in the sample as a whole.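 Cell lines were cultured in 96-well plates, exposed to a single compound concentration, and assessed for percent growth 48 hours later.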 Unmarked numbers belong to inactive results. The source made the active and inactive calls. How the source made its calls: active means growth percent below 10; inactive means the rest.

For the assay, the system named is SN12C renal. Nature of the assay: NCI-60 one-dose screen, 48 h (100 = growth as untreated, 0 = no growth, -100 = all killed). The following applies: 10 µM unless noted.
Consider `O=C(CSc1nc2ccc([N+](=O)[O-])cc2[nH]1)Nc1ccc([N+](=O)[O-])cc1`, for which the growth was 9.04% (active). As for `CC(C)(Sc1cc(C(C)(C)C)c(OC(=O)CCCC(=O)O)c(C(C)(C)C)c1)Sc1cc(C(C)(C)C)c(OC(=O)CCCC(=O)O)c(C(C)(C)C)c1`, the growth was 19.6%.

On to `O=C(N(c1ccccc1)c1ccccc1)n1cc(I)c2nc(Cl)nc(Cl)c21`, for which the growth was 34.8%. For the molecule `NC(=O)CSc1oc(-c2ccccc2)nc1S(=O)(=O)c1ccc(Br)cc1`, the growth is 65.7%.

Consider `COc1ccc(/C=C/C(=O)c2cc3c(N)c(C(=O)Nc4cccc5ccccc45)sc3nc2C)cc1`, for which the growth is 87.5%. The result for `Nc1ncnc2c1c(-c1cccc(Cl)c1)nn2CC(=O)N1CCOCC1` reads 100%; that for `CC(=O)O[C@H]1CC2CCC3C(CC[C@@]4(C)C3C[C@H]([N+]3(C)CCCCC3)[C@@H]4OC(C)=O)[C@@]2(C)C[C@@H]1N1CCCCC1` (stereo partly drawn), 93%. Consider `c1ccc(Cn2cc3c(c2)-c2oncc2CC3)cc1`, for which the growth was 47.8%.
